The values that follow come from PubChem BioAssay (NCATS).

SMILES strings stand for the structures. “And” between values parts separate entries of the source, which are not always exact repeats. Identical values can stand only once. Results filed as inconclusive are left out. The source made the active and inactive calls. Unless noted, calls come from the whole dose curve; as a rule, active = well fitted curve in the direction sought with a large enough effect; inconclusive = small, poorly fitted or top-dose-only effect, or another doubt; inactive = no such curve, though single readings can be large; an effect the other way counts as inactive or inconclusive.

Assay [1] can be described thus: qHTS Assay for Identification of Small Molecule Agonists for Hypoxia Response Element Signaling Pathway (AID 914; active = well fitted activation curve with a large enough effect in the signal ratio, with a control signal flat, not every such curve was filed as active; the % refers to the signal ratio; note: potency is the fitted concentration of half-maximal effect; for activation: % of control where 0% means no effect). The note with it: ME-180 (cervical carcinoma) HRE-bla reporter, beta-lactamase ratio, CoCl2, 17 h; activation: stronger effect = higher value. A digest of the protocol:
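qHTS titration; ME-180 HRE-bla cells; EC50 CoCl2 co-treatment, 17 h at 37 degrees Celsius; CCF4 dye, ex 405nm, em 460nm and 530nm; %Activity from ratio; AC50.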

Assay [2] has as its target Cytochrome P450 2C9 (Homo sapiens) (UniProt P11712). Briefly: qHTS Assay for Inhibitors and Substrates of Cytochrome P450 2C9 (AID 883). Note: nearly all actives have a fitted effect of over 60% in size. Note: potency is the fitted concentration of half-maximal effect. A digest of the protocol: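 Luminescent read-out of deoxyluciferin hydroxylation, normalized to 57uM sulphaphenazole (AC100). Reaction: 10nM enzyme, 100uM Luciferin-H (equal to KM), 25mM KPO4, 10 min compound preincubation, then 60 min with NADPH regeneration, both at 37C.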
(qHTS replaces the single test concentration by a dilution series.)

In assay [3] the target is Dual specificity protein kinase CLK4 (Homo sapiens) (UniProt Q9HAZ1). Nature of the assay: qHTS Assay for Inhibitors of CDC-like Kinase 4 (Kinase-Glo Assay) (AID 1770). Note: potency is the fitted concentration of half-maximal effect; nearly all actives have a fitted effect of over 65% in size. A digest of the protocol:
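25 nM Clk4 with 100 uM RS repeat peptide and 1 uM ATP (final) in Tris pH7.5, 10 mM MgCl2, 4.5 h at room temperature. Remaining ATP measured by Kinase-Glo luciferase luminescence.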

The target in assay [4] is ATP-dependent 6-phosphofructokinase (Trypanosoma brucei brucei) (UniProt O15648). Nature of the assay: qHTS Assay to Find Inhibitors of T. brucei phosphofructokinase: hit validation (AID 492961).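 Note: luminescence reports ADP formed as PFK phosphorylates fructose-6-phosphate with ATP; % is set by controls: 0 for no effect and ±100 for the full control effect.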 A digest of the protocol:
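ADP-Glo luminescence read-out of ADP formed by 1.25 nM PFK from 0.1 mM ATP and 0.5 mM F6P (TEA pH 8.0, 45 min, RT). Compounds titrated; activity normalized to no-enzyme and full-enzyme controls.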

A short description of assay [5]: qHTS profiling for inhibitors of Plasmodium falciparum proliferation (AID 504749).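 Note: 0% = DMSO vehicle and full inhibition = artemisinin control; nearly all actives have a fitted effect of over 60% in size.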 Conditions: P. falciparum in erythrocytes, SYBR Green DNA, 72 h, at 28.7 µM (top of the series). A digest of the protocol:
(§1)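 In a 72 h erythrocytic culture (37 C, humidified, 5% CO2) at 2.5% hematocrit and 0.3% starting parasitemia, compounds were tested; SYBR Green I in detergent lysis buffer stained parasite DNA overnight.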

Assay [6] relates to CP203. The assay is described as above. The note with it: P. falciparum in erythrocytes, SYBR Green DNA, 72 h; series mostly up to 28.7 µM. A digest of the protocol: as §1
Assay [7] has as its system CP291. Described as above. Conditions: P. falciparum in erythrocytes, SYBR Green DNA, 72 h; series mostly up to 28.7 µM. A digest of the protocol: as §1
Assay [8] deals with W2. Described as above. The note with it: P. falciparum in erythrocytes, SYBR Green DNA, 72 h; series mostly up to 28.7 µM. A digest of the protocol:
as §1

The nature of assay [9]: Cell Viability - SH-SY5Y (AID 544).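 Note: cells exposed to compound for 40 hours; 0% = DMSO alone and -100% = 100 µM tamoxifen; nearly all actives have a fitted effect of over 55% in size.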 A digest of the protocol:
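Quantitative HTS in SH-SY5Y neuroblastoma cells, 40 hr treatment at 37 °C, ATP content by luciferase luminescence; AC50 from Hill fits.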

Assay [10] in a line: Cell Viability - LYMP1-002 - Assay at 40 hr (AID 994).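 Note: 0% = DMSO only and full inhibition = 92 µM tetraoctylammonium bromide; nearly all actives have a fitted effect of over 60% in size.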 A digest of the protocol: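 Concentration-dependent ATP loss after 40 hr treatment at 37 C defined toxicity; AC50 values were obtained by fitting the standard Hill equation.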
Assay [11] can be described thus: qHTS assay for small molecule antagonists of peroxisome proliferator-activated receptor delta signaling (AID 588535; active = well fitted inhibition curve with a large enough effect in the signal ratio, with a control signal flat, not every such curve was filed as active; the % refers to the signal ratio;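 for max response: cells co-treated with a PPAR-delta agonist as stimulator during compound exposure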). The note with it: HEK293T PPARd-UAS-bla, beta-lactamase FRET ratio, 18 h; 460 nm channel. A digest of the protocol:
(§2)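 Antagonist-mode qHTS using GeneBLAzer PPAR-delta-UAS-bla HEK293T cells; compound exposure 18 hrs at 37 C over a titration. Ratiometric CCF4 fluorescence at 460/530 nm; concentration-response points fitted to the Hill equation.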

Assay [12] has as its target Peroxisome proliferator-activated receptor delta (Homo sapiens) (UniProt Q03181). The assay is described as above. A digest of the protocol:
as §2

The nature of assay [13]: qHTS assay to identify small molecules that stimulate interleukin-8 (IL-8) secretion (AID 651758; active = well fitted activation curve with a large enough effect in the signal ratio; the % refers to the signal ratio; note: potency is the fitted concentration of half-maximal effect; for activation: 0% is about no effect). A digest of the protocol:
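Secreted IL-8 measured homogeneously by TR-FRET (two labelled anti-IL-8 antibodies, 1-3 h at room temperature) after a 16 h, 37 C compound treatment of THP-1 cells at 2000 cells/well.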

The nature of assay [14]: Cell Viability - LYMP2-021 (AID 974).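 Note: compound exposure lasts 24 hours at 37 °C; % is set by controls: 0 for no effect and ±100 for the full control effect; nearly all actives have a fitted effect of over 55% in size.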 A digest of the protocol:
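In qHTS format, compounds are tested against 2500 lymphoblastoid cells per well for 24 h; viable cell number is inferred from ATP-driven luciferase light, and Hill-equation fitting yields AC50 values.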

Assay [15] addresses Peroxisome proliferator-activated receptor gamma (Homo sapiens) (UniProt P37231). Briefly: qHTS assay for small molecule antagonists of peroxisome proliferator-activated receptor gamma signaling (AID 588537; active = well fitted inhibition curve with a large enough effect in the signal ratio, with a control signal flat, not every such curve was filed as active; the % refers to the signal ratio;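 note: reporter cells co-stimulated with 50 nM rosiglitazone agonist during compound treatment; % of control where 0% means no effect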). A digest of the protocol:
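Cell-based beta-lactamase assay; GW9662 served as the antagonist control. Stimulation used rosiglitazone, final 50 nM, 16 h, 37 C.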

Assay [16] has as its target Bile acid receptor (Homo sapiens) (UniProt Q96RI1). Briefly: qHTS assay for small molecule antagonists of farnesoid X receptor signaling (AID 588526; calls by dose curve; note: % is set by controls: 0 for no effect and ±100 for the full control effect). A digest of the protocol: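 Beta-lactamase reporter antagonist mode: HEK293T FXR-UAS-bla cells, titrated compound, CDCA stimulation, 16 h 37 C, CCF4 dye 2 h RT. Data normalized to CDCA 50 uM and DMSO; Hill-fit IC50.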

For assay [17], the target named is Estrogen receptor (Homo sapiens) (UniProt P03372). Briefly: qHTS assay for small molecule antagonists of estrogen receptor alpha signaling (AID 588513; active = well fitted curve in the direction sought with a large enough effect in the signal ratio, with a control signal flat, not every such curve was filed as active; the % refers to the signal ratio; note: % is set by controls: 0 for no effect and ±100 for the full control effect). A digest of the protocol: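 ER-alpha-UAS-bla GripTite HEK 293 cells in 2% charcoal/dextran-treated FBS medium; compounds titrated (1:2, duplicate), then stimulated with 0.5 nM 17-beta-estradiol for 18 h at 37C. CCF4 beta-lactamase fluorescence; Hill-fit IC50 and efficacy.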

In assay [18] the target is Glucocorticoid receptor (Homo sapiens) (UniProt P04150). Briefly: qHTS assay for small molecule agonists of glucocorticoid receptor signaling (AID 588532; active = well fitted curve in the direction sought with a large enough effect in the signal ratio, with a control signal flat; the % refers to the signal ratio;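 note: 100% = dexamethasone at 0.1 µM and 0% = DMSO only wells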). Conditions: HeLa MMTV-bla, beta-lactamase ratio, agonist, 18 h; stronger effect = higher value; percent of dexamethasone control, DMSO zero. A digest of the protocol: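 Agonist-mode qHTS: GRE-driven beta-lactamase in HeLa cells exposed 18 h to titrated compounds (up to 92 uM), then CCF4 ratio read after 2 h at RT; Hill-fitted EC50, efficacy relative to 0.1 uM dexamethasone.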

The nature of assay [19]: Cellular Toxicity (caspase-3) NIH 3T3 (AID 666).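 Note: caspase signal read after 16 h compound exposure; 0% = DMSO basal and 100% = 100 µM tamoxifen stimulation.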 A digest of the protocol:
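Activity: caspase-3/7 induction, NIH 3T3 cells, 16 hr treatment at 37°C, luminescent Caspase-Glo detection; AC50 via Hill equation.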

Assay [20] is described as follows: Cell Viability - LYMP2-015 (AID 971).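 Note: 0% = DMSO only and full effect = 92 µM tetraoctylammonium bromide; nearly all actives have a fitted effect of over 55% in size.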 A digest of the protocol: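 AC50 values reflect Hill-model fits of ATP-based luminescence (CellTiter-Glo) from a human lymphoblastoid line, 2500 cells/well, treated 24 hr at 37 C.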

Peroxisome proliferator-activated receptor delta (Homo sapiens), sequence (Q03181 whole entry, looked up): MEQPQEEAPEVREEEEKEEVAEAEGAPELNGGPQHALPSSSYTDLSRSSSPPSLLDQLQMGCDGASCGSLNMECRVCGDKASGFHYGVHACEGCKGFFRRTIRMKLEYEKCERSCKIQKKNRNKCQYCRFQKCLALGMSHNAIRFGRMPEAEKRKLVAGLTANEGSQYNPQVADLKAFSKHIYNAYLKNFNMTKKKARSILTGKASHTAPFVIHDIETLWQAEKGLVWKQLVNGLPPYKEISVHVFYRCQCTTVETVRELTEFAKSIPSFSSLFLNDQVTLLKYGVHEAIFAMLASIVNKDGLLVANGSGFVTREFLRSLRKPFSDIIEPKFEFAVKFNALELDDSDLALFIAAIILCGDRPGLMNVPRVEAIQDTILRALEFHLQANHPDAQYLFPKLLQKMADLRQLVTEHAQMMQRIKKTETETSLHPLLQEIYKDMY
Peroxisome proliferator-activated receptor gamma (Homo sapiens), sequence (P37231 whole entry, looked up): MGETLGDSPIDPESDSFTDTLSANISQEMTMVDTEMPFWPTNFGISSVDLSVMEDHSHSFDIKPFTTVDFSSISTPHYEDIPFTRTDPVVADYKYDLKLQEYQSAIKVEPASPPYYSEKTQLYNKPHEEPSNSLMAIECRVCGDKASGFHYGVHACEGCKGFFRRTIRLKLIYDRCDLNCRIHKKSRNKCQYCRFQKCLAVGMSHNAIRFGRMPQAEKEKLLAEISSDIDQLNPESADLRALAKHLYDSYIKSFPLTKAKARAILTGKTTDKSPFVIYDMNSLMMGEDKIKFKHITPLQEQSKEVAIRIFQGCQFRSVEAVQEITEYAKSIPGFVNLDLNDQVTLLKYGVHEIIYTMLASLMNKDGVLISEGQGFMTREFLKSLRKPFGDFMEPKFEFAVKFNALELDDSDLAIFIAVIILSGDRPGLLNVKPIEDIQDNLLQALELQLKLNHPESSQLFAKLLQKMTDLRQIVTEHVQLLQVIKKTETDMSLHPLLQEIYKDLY
Cytochrome P450 2C9 (Homo sapiens), sequence (P11712 whole entry, looked up): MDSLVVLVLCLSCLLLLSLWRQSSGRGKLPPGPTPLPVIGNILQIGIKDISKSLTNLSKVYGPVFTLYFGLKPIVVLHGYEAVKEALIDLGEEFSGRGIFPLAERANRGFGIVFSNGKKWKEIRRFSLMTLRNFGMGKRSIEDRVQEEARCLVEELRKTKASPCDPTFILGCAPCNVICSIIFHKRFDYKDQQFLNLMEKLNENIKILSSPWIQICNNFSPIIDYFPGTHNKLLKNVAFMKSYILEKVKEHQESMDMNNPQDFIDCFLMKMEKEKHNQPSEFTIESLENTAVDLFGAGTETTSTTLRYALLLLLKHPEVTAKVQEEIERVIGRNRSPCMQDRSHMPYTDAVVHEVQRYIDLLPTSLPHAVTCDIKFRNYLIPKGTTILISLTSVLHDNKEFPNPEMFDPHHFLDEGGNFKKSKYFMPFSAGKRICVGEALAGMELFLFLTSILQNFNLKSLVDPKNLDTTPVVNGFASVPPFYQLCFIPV
Bile acid receptor (Homo sapiens), sequence (Q96RI1 whole entry, looked up): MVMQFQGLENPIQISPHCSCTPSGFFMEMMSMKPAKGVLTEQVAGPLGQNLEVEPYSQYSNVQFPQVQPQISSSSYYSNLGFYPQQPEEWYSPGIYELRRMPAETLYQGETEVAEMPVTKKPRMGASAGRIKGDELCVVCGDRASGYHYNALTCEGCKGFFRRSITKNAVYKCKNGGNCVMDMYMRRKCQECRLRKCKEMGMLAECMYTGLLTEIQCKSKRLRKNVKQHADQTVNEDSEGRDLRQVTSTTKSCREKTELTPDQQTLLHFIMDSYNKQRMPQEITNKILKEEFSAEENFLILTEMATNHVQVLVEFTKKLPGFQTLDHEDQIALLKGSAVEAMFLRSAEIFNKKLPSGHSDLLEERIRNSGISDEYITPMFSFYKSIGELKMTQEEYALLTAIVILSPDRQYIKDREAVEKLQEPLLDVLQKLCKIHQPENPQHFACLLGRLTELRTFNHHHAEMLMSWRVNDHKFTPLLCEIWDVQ
Glucocorticoid receptor (Homo sapiens), sequence (P04150 whole entry, looked up): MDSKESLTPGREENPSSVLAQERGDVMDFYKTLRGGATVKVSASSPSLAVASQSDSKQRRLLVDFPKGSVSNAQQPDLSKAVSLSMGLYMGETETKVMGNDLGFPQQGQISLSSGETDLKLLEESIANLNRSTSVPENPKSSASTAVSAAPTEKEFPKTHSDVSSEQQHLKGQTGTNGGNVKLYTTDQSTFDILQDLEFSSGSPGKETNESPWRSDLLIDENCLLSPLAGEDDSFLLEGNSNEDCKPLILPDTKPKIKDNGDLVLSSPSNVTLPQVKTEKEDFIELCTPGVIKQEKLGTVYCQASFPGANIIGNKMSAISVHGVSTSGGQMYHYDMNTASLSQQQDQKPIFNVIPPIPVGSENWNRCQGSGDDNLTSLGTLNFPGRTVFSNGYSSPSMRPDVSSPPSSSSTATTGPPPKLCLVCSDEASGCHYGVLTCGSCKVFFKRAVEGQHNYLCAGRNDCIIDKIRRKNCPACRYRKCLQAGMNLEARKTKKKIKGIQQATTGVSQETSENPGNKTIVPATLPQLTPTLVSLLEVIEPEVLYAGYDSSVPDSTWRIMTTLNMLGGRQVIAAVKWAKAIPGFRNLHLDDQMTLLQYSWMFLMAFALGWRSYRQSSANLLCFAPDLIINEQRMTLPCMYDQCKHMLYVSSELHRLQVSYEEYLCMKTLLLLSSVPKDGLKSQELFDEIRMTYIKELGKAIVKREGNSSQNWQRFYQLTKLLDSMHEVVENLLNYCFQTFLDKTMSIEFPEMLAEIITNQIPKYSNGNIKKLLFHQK
Estrogen receptor (Homo sapiens), sequence (P03372 whole entry, looked up): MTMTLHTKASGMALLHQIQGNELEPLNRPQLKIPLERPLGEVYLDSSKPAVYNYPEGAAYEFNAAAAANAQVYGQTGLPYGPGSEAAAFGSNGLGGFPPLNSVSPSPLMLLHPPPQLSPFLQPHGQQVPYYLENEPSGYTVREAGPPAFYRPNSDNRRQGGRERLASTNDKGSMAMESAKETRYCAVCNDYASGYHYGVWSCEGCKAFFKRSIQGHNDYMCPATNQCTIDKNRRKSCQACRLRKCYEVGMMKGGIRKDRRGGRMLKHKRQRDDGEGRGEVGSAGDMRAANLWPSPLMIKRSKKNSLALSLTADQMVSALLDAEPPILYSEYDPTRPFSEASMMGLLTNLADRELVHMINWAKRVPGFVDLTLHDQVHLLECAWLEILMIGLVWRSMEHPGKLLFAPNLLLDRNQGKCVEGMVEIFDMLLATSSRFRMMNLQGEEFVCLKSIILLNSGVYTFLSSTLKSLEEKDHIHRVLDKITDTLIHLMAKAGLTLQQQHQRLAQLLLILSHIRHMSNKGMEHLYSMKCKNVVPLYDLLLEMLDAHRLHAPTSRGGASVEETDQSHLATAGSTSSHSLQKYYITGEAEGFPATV
ATP-dependent 6-phosphofructokinase (Trypanosoma brucei brucei), sequence (O15648 whole entry, looked up): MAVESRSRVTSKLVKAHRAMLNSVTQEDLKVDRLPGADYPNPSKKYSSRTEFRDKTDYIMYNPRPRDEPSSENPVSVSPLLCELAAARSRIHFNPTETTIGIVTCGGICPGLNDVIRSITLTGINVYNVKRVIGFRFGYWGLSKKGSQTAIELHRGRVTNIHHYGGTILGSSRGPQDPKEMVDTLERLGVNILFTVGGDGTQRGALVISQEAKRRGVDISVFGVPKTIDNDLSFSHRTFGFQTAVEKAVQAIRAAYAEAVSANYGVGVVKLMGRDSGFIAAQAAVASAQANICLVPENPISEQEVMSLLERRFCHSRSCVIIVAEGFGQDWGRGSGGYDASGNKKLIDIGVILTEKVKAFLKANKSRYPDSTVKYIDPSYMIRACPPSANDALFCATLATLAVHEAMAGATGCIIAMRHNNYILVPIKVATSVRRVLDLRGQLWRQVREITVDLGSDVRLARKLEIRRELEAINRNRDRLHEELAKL
Dual specificity protein kinase CLK4 (Homo sapiens), sequence (Q9HAZ1 whole entry, looked up): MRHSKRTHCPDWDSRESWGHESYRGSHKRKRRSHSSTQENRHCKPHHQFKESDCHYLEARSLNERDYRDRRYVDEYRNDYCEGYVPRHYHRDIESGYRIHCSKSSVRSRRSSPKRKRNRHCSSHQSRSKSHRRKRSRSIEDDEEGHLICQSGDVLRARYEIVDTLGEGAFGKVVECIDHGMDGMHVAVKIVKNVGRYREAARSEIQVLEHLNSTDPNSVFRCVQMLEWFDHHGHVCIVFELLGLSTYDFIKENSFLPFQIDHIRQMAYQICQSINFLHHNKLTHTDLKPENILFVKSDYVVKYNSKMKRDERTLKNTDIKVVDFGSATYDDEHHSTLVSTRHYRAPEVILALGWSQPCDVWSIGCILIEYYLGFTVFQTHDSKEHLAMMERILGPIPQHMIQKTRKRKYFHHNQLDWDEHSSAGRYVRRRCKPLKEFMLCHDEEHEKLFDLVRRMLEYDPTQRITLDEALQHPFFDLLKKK

Consider `CN(C)c1ncc2nc(CCc3ccccc3)c(=O)n(CCc3ccccc3)c2n1`, for which the activation in [1] is 21.3% (inactive).
As to `COCCn1c(=O)c(-c2ccccc2)nc2cnc(Oc3cccc(Cl)c3)nc21`, the Potency in [2] is 0.501 µM (active).
Consider `COc1ccc(-c2nc3cnc(N4CCN(C)CC4)nc3n(CCc3ccccc3)c2=O)cc1`, for which, in assay [1], the Potency was 3.16 µM (active).
Turning to `CC(=O)NCCNc1nc(-c2cccc(C#N)c2)nc2ccccc12`, in assay [3], the Potency was 28.2 µM (active).
On to `CC(=O)OC1CC2CCC1(C)C2(C)C` (configuration not stated), for which, in assay [4], the molecule was called inactive. Further, the activity, negative = inhibition in assay [5] (parasite line A) was 6.76% (inactive); in assay [5] (parasite line B) it was 13.6% (inactive). The Potency result in [6], in [7] and in assay [8] was “inactive” in each case.
Turning to `c1ccc2c(NCCN3CCOCC3)nc(-c3ccoc3)nc2c1`, the activation in [1] was -2.73% (inactive).
Take `C=CC(=C)CCC=C(C)C`: the Potency result in [9], in [10], in assay [12] and in assay [13] was “inactive” each time. Also, the max response in assay [11] was -12.1%.
With `O=C(O)c1ccccc1`, the Potency entry in [14] was “inactive”. Moreover, the call in [15] was inactive.
For `C=CC(C)(CCC=C(C)C)OC(C)=O` (configuration not stated), the molecule was called inactive in [16] and in assay [15]. For the same molecule, the max response in assay [11] is -1.31%. In addition, the Potency result in assay [12] is “inactive”.
For the molecule `COc1ccc(/C=C/c2cc(OC)cc(=O)o2)cc1`, the Potency entry in assay [10] and in [17] was “inactive” in each case. In addition, the call in assay [16] was inactive. For the same molecule, in assay [13], the Potency was 66.8 µM (active).
Turning to `COc1cc(/C=C/c2ccccc2)oc(=O)c1`, the Potency result in assay [14], in [17] and in assay [12] was “inactive” throughout. Also, the activation in assay [18] is 1.13% (inactive). The max response in [11] is -19.2%. For the same molecule, the molecule was classed as inactive in [15].
As for `C=C(C)C1CC=C(C)C(O)C1` (configuration not stated), the outcome in assay [19] and in assay [15] was inactive. Besides, the Potency result in assay [20] is “inactive”. Besides, in assay [18], the activation was 0.682% (inactive).
Consider `CN1CCN(c2ncc3nc(-c4cn(C)c5ccccc45)c(=O)n(C[C@H]4CCCO4)c3n2)CC1`, for which the Potency entry in assay [2] was “inactive”.
With `CCCCCCCCCCCCCC(=O)O`, the Potency entry in assay [20], in assay [14] and in assay [10] was “inactive” in each case. For the same molecule, the result in assay [16] and in [15] was inactive. Besides, the activation in [18] is -3.49% (inactive) and -3.58% (inactive).
For the molecule `C=CCc1ccc(OC)c(OC)c1`, the call in assay [19], in assay [16] and in assay [15] was inactive. The Potency result in assay [20], in [14], in [10], in assay [12] and in assay [13] was “inactive” each time. For the same molecule, the activation in assay [18] was -12.3% (inactive). For the same molecule, the max response in assay [11] was 10.2% and -6.71%.
Take `CCCCCCCCCCCC(=O)O`: the Potency entry in assay [9], in assay [20], in assay [14], in assay [10] and in [12] was “inactive” throughout. Further, the result in assay [19] was inactive. Moreover, the max response in assay [11] was 12.5%.
For the molecule `O=c1cc(-c2ccc(O)c(O)c2)oc2cc(O[C@@H]3O[C@@H](CO)[C@@H](O)[C@@H](O)[C@H]3O)cc(O)c12`, in assay [2], the Potency result is “inactive”.
`CC1=C2[C@H](/C=C(\C)C(=O)O)CC[C@@H](C)[C@H]2CC1`: the Potency result in [9] and in assay [10] was “inactive” in each case. Besides, the molecule was called inactive in [19] and in assay [16].
Turning to `CN(C)C(=O)c1ccc(-c2ccc3ncnc(Nc4ccc(F)cc4)c3c2)cc1`, the activation in [1] is 7.84% (inactive).
Regarding `COCCn1c(=O)c(-c2cccs2)nc2cnc(N3CCNCC3)nc21`, the Potency in assay [2] was 2 µM (active).
